The values below are quoted from earlier work in PubChem BioAssay AID977611.

This series is described as follows: PubChem AID 977611. As to conditions: PDB protein-ligand complexes, literature Kd.

Out of some 3,900 compounds screened, about 3,900 (100%) were called active. Cut-off not given; nearly all actives show Kd up to about 4200 µM. So high a share suggests a set chosen from earlier hits. The list shows a part of the results. Starred links: 1 amine or outer side, 2 acyl side, 3 side chain; linkers in the order of their positions; H or OH if unused. *1 amine or outer side, *2 acyl side, *3 side chain or, on linkers, in order; H or OH if unused. Where a SMILES comes first, the peptide text is derived from it. Non-standard residues stand in square brackets, D forms with d. Square brackets hold non-standard residues; d marks the D form. Residues, ends and D or L forms follow the SMILES beside them. Peptide text beside a SMILES is read from it. [ ]: non-standard residue; d: D form. * marks the point of attachment. X1 = O=C([C@H](Cc1ccc(O[P+](O)(O)O)cc1)N[*:1])[*:2]; Orn(CH(NH2)2) = NC(N)NCCC[C@H](N)C(=O)O; AMC = Cc1cc(=O)oc2cc(N*)ccc12

In the case of `CC(C)C[C@H](N)C(=O)NCC(=O)N[C@@H](CCCCN)C(=O)N[C@@H](CCCNC(N)N)C(=O)N[C@@H](CCCCN)C(=O)N[C@@H](Cc1ccc(O)cc1)C(=O)O` (H-LGK[Orn(CH(NH2)2)]KY-OH), the Kd (protein: IMPORTIN SUBUNIT ALPHA-2, PDB entry 4ba3) was 2900 nM (active).

Turning to `CC(C)C[C@H](NC(=O)[C@@H](NC(=O)[C@@H](N)[C@@H](C)O)C(C)C)C(=O)NCC(=O)N[C@@H](CCCCN)C(=O)N[C@@H](CCCNC(N)N)C(=O)N[C@@H](CCCCN)C(=O)O` (H-TVLGK[Orn(CH(NH2)2)]K-OH), the dissociation constant Kd (protein: IMPORTIN SUBUNIT ALPHA-1A, PDB entry 4b8p) is 140 nM (active).

In the case of `CC(C)C[C@H](NC(=O)[C@@H](NC(=O)[C@@H](N)CO)C(C)C)C(=O)NCC(=O)N[C@@H](CCCCN)C(=O)N[C@@H](CCCNC(N)N)C(=O)N[C@@H](CCCCN)C(=O)N[C@@H](CCCNC(N)N)C(=O)N[C@@H](Cc1cnc[nH]1)C(=O)O` (H-SVLGK[Orn(CH(NH2)2)]K[Orn(CH(NH2)2)]H-OH), the Kd (protein: IMPORTIN SUBUNIT ALPHA-1A, PDB entry 2yns) is 25 nM (active).

For the molecule `CC(C)C[C@H](N)C(=O)NCC(=O)N[C@@H](CCCCN)C(=O)N[C@@H](CCCNC(N)N)C(=O)N[C@@H](CCCCN)C(=O)N[C@@H](CCCNC(N)N)C(=O)N[C@@H](Cc1cnc[nH]1)C(=O)O` (H-LGK[Orn(CH(NH2)2)]K[Orn(CH(NH2)2)]H-OH), the equilibrium dissociation constant (Kd) (protein: IMPORTIN SUBUNIT ALPHA, PDB entry 2ynr) was 1700 nM (active).

Consider `CSCC[C@H](NC(=O)[C@H](CC(C)C)NC(=O)[C@H](CCCCN)NC(=O)[C@H](CCCCN)NC(=O)[C@H](Cc1cnc[nH]1)NC(=O)[C@H](CCCNC(N)N)NC(=O)[C@@H](N)CO)C(=O)N[C@@H](Cc1ccccc1)C(=O)N[C@@H](CCCCN)C(=O)O` (H-S[Orn(CH(NH2)2)]HKKLMFK-OH), for which the dissociation constant Kd (protein: phospho-CDK2/cyclin A, PDB entry 1h26) is 2900 nM (active).

In the case of `CC(=O)NCCCC[C@H](NC(=O)[C@H](CCCCN)NC(=O)[C@H](Cc1cnc[nH]1)NC(=O)[C@H](CCCNC(N)N)NC(C)=O)C(=O)Nc1ccc2c(C)cc(=O)oc2c1` (Ac-[Orn(CH(NH2)2)]HKK(Ac)-{AMC}), the Kd (protein: NAD-dependent protein deacetylase sirtuin-3, mitochondrial, PDB entry 4fz3) was 184000 nM (active).

`NC1=NC(=O)c2ccccc2C1`: where the note is “protein: proCaspase-6, PDB entry 4n6g”, the Kd is 3400 nM (active).

In the case of `CN(C)C1=NC(=O)c2ccccc2C1`, the Kd (protein: Caspase-6, PDB entry 4n7j) was 3400 nM (active).

Consider `CCCCCCCCCCCCCCCC(=O)OC[C@@H](CO[P+](O)(O)OC1[C@H](O)[C@H](O[P+](O)(O)O)C(O[P+](O)(O)O)[C@H](O[P+](O)(O)O)[C@H]1O)OC(=O)CCCCCCCCCCCCCCC` (stereo not given in full), for which the Kd (protein: Steroidogenic factor 1 SF-1, PDB entry 4qjr) is 80 nM (active).

In the case of `CCCCCCCCCCCCCCCC(=O)OC[C@@H](CO[P+](O)(O)O[C@@H]1[C@H](O)[C@H](O)[C@@H](O[P+](O)(O)O)[C@H](O[P+](O)(O)O)[C@H]1O)OC(=O)CCCCCCCCCCCCCCC`, for the setting “protein: Steroidogenic factor 1 SF-1, PDB entry 4qk4”, the Kd was 250 nM (active).

With H-ANSNNPDWDF-OH, the Kd (protein: Humanized KR127 Fab, PDB entry 2eh8) was 11 nM (active).

Take H-ATPAWN-OH: under “protein: mRNA-capping enzyme subunit beta Pct1, PDB entry 4pn1”, the Kd is 680 nM (active).

In the case of H-GASDGSGWSSENNPW-OH, under “protein: protein TolB, PDB entry 2ivz”, the Kd is 920 nM (active).

Regarding H-NDWLLPSY-OH, where the note is “protein: Microtubule-associated protein 1 light chain 3 (C32I, C119S, C122S mutation), PDB entry 4eoy”, the Kd was 326 nM (active).

Turning to H-DWDFLPP-NH2, the Kd (protein: Gamma-aminobutyric acid receptor-associated protein, PDB entry 3dow) is 11500 nM (active).

As for `CC(C)C[C@H](NC(=O)[C@H](Cc1ccccc1)NC(=O)[C@@H]1CCCN1C(=O)[C@@H](NC(=O)[C@H](CC(C)C)NC(=O)[C@H](CO)NC(=O)[C@H](Cc1c[nH]cn1)NC(=O)[C@H](Cc1c[nH]c2ccccc12)NC(=O)[C@@H]1CCCN1C(=O)[C@H](Cc1ccccc1)NC(=O)[C@@H](N)C(C)C)C(C)C)C(=O)N[C@@H](C)C(=O)N1CCC[C@H]1C(=O)N[C@@H](CO)C(=O)N[C@@H](CCC(N)=O)C(=O)O` (H-VFPWHSLVPFLAPSQ-OH), for the setting “protein: Ataxin-1, PDB entry 2m41”, the Kd was 8000 nM (active).

As to `C=CCO[C@]1(C(=O)O)C[C@@H](O[C@]2(C(=O)O)C[C@@H](O)[C@@H](O)[C@@H]([C@H](O)CO[C@]3(C(=O)O)C[C@@H](O)[C@@H](O)[C@@H]([C@H](O)CO)O3)O2)[C@@H](O)[C@@H]([C@H](O)CO)O1`, the Kd (protein: antigen binding fragment of mAb S25-26, PDB entry 4m7j) is 781 nM (active).

Turning to `CC(=O)N[C@@H](CC(=O)O)C(=O)N[C@H](C(=O)N[C@@H](CCC(=O)O)C(=O)N[C@H](C(=O)N[C@@H](Cc1ccc(O[P+](O)(O)O)cc1)C(=O)N[C@@H](CCC(=O)O)C(=O)N[C@@H](CO)C(=O)N1CCC[C@H]1C(=O)N[C@@H](Cc1ccc(O[P+](O)(O)O)cc1)C(=O)N[C@@H](C)C(=O)N[C@@H](CC(=O)O)C(=O)N1CCC[C@H]1C(=O)N[C@@H](CCC(=O)O)C(N)=O)C(C)C)[C@@H](C)O` (Ac-DTEV[X1]ESP[X1]ADPE-NH2), the Kd (protein: C-termainl SH2 domain from phospholipase C-gamma-1 comprising residues 663-759( PLC?), PDB entry 2fci) is 70 nM (active).

For the molecule `CC(C)[C@H](NC(=O)[C@H](CCC(=O)O)NC(=O)[C@@H](NC(=O)[C@@H](N)CC(=O)O)[C@@H](C)O)C(=O)N[C@@H](Cc1ccc(O)cc1)C(=O)N[C@@H](CCC(=O)O)C(=O)N[C@@H](CO)C(=O)N1CCC[C@H]1C(=O)N[C@@H](Cc1ccc(O[P+](O)(O)O)cc1)C(=O)N[C@@H](C)C(=O)N[C@@H](CC(=O)O)C(=O)N1CCC[C@H]1C(=O)N[C@@H](CCC(=O)O)C(=O)O` (H-DTEVYESP[X1]ADPE-OH), the Kd (protein: Proto-oncogene vav, PDB entry 2mc1) was 71000 nM (active).

As for `O=C(Nc1ccc(-c2nn[nH]n2)cc1Cc1ccccc1)c1cccc(CC2CCCCC2)n1`, the equilibrium dissociation constant (Kd) (protein: KSHV Protease, PDB entry 4p3h) is 1000 nM (active).

One may read the Kd as the concentration at which binding is half-saturated.
